41 molecules from PubChem BioAssay (NCATS) can be followed below.

SMILES strings stand for the structures. Where “and” joins values, the source holds several entries; their conditions need not be identical. Equal values may be shown once. Results filed as inconclusive are left out. Some structures have more than one record in an assay (separate samples or runs), and their calls can disagree. Calls of active or inactive are those of the source. Unless noted, calls come from the whole dose curve; as a rule, active = well fitted curve in the direction sought with a large enough effect; inconclusive = small, poorly fitted or top-dose-only effect, or another doubt; inactive = no such curve, though single readings can be large; an effect the other way counts as inactive or inconclusive. Where a SMILES comes first, the peptide text is derived from it.

A short description of test [1]: Primary qHTS for small molecule stabilizers of the endoplasmic reticulum resident proteome: Secreted ER Calcium Modulated Protein (SERCaMP) assay (AID 1508630). The gist of the method: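 The SH-SY5Y reporter protocol was run at 3 concentrations up to 38.3 uM (primary) or 11 concentrations (follow-up): 16 h compound, 100 nM thapsigargin for 4 h, then extracellular luciferase luminescence.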
Background: qHTS replaces the single test concentration by a dilution series.

In another test the target is Papain (Carica papaya) (UniProt P00784). The test is described as follows: Primary qHTS assay for inhibitors of the protease papain (AID 1645873).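 Note: papain turnover of Z-FR-AMC read as the AMC fluorescence gain over 10 min; series mostly up to about 50 µM.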
Test [2] can be described thus: Primary qHTS for inhibitors of nuclear receptor binding SET domain protein 2 (NSD2) in an isogenic RCH-ACV NSD2 p.E1099K mutant (9B) (AID 1645876). Note: nearly all actives have a fitted effect of over 70% in size. Note: potency is the fitted concentration of half-maximal effect.
The nature of test [3]: A High-Content qHTS Against Drug Library for the Identification of Small Molecules that Inhibit DYT1 Early Onset Primary Dystonia-Associated Cell Pathology (AID 1645839; calls by dose curve; note: potency is the fitted concentration of half-maximal effect). The gist of the method:
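Induced EGFP-delE TorsinA cells are imaged after 48 h of compound treatment. Punctate fusion-protein distribution gives the %pathology value, while nuclei counts flag toxicity. Wild-type EGFP-hTOR1A cells define the normal pattern.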

In test [4] the target is Cytochrome P450 2D6 (Homo sapiens) (UniProt P10635). The test is described as follows: Cytochrome P450 family 2 subfamily D member 6 (CYP2D6) small molecule antagonists: luciferase biochemical (cell-free) qHTS assay (AID 1645840; active = well fitted curve in the direction sought with a large enough effect in the repeat runs; an effect the other way counts as inactive or inconclusive; note: nearly all actives have a fitted effect of over 55% in size; note: potency is the fitted concentration of half-maximal effect). The gist of the method:
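P450-Glo CYP2D6 system: proluciferin substrate converted by enzyme to luciferin, read by luminescence proportional to activity. Enzyme-substrate mix with compound 10 min at room temperature, then NADPH regeneration 1 h before detection reagent.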

The target in test [5] is Cytochrome P450 2C9 (Homo sapiens) (UniProt P11712). The test is described as follows: Cytochrome P450 family 2 subfamily C member 9 (CYP2C9) small molecule antagonists: luciferase biochemical (cell-free) qHTS assay (AID 1645842; active = well fitted curve in the direction sought with a large enough effect in the repeat runs; an effect the other way counts as inactive or inconclusive; note: nearly all actives have a fitted effect of over 55% in size; note: potency is the fitted concentration of half-maximal effect). The gist of the method: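 P450-Glo CYP2C9 system: proluciferin substrate with enzyme in mix containing 0.4% BSA, 10 min at room temperature, then NADPH regeneration solution added and incubated 1 h at 37C. Detection reagent stopped reaction; luminescence read after 20 min as RLU.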

For test [6], the target named is Cytochrome P450 3A4 (Homo sapiens) (UniProt P08684). The test can be described thus: Cytochrome P450 family 3 subfamily A member 4 (CYP3A4) small molecule antagonists: luciferase qHTS assay (AID 1645841; active = well fitted curve in the direction sought with a large enough effect in the repeat runs; an effect the other way counts as inactive or inconclusive; note: nearly all actives have a fitted effect of over 45% in size). Put shortly:
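P450-Glo CYP3A4 enzyme with proluciferin substrate was preincubated with DMSO-dissolved compounds for 10 min at room temperature. NADPH regeneration solution started a 1 h reaction. Detection reagent stopped it, and luminescence was read after 20 min.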

Chain of Papain (Carica papaya) (P00784 whole entry, looked up, the tested form may be a part): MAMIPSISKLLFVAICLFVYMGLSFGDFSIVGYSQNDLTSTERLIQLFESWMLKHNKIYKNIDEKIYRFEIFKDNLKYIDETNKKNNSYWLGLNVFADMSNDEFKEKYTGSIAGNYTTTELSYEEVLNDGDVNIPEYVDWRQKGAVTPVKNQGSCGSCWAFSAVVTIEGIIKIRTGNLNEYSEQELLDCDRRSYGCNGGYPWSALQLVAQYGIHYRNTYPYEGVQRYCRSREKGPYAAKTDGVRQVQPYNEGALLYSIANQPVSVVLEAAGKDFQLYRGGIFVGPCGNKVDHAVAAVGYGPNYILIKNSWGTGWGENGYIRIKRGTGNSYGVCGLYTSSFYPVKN
Chain of Cytochrome P450 2C9 (Homo sapiens) (P11712 whole entry, looked up): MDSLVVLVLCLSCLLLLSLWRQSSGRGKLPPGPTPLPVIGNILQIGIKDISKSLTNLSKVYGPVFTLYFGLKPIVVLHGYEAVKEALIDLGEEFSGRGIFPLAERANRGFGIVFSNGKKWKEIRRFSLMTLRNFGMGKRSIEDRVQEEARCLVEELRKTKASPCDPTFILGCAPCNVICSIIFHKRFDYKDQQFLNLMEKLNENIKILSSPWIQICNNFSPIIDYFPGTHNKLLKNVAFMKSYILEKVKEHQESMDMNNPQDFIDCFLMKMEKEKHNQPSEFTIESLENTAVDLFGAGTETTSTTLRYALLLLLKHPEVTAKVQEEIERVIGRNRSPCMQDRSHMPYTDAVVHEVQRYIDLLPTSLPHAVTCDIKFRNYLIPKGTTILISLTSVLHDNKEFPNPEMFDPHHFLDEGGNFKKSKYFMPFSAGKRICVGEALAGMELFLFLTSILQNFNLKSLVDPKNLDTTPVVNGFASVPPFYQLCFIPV
Chain of Cytochrome P450 2D6 (Homo sapiens) (P10635 whole entry, looked up): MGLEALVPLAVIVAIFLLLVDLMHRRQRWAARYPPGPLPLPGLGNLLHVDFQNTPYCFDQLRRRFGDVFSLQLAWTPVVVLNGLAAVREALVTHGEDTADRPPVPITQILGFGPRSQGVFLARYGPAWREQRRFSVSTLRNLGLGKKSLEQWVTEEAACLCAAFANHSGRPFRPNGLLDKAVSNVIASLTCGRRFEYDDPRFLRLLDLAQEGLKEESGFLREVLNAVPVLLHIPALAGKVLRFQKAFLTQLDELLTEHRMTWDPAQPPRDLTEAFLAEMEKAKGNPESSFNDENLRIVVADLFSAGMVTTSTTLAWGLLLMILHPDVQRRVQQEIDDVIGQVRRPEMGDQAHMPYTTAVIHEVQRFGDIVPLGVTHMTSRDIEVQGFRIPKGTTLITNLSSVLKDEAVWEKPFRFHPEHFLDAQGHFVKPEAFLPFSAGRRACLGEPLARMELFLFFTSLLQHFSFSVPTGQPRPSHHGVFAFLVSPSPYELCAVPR
Chain of Cytochrome P450 3A4 (Homo sapiens) (P08684 whole entry, looked up): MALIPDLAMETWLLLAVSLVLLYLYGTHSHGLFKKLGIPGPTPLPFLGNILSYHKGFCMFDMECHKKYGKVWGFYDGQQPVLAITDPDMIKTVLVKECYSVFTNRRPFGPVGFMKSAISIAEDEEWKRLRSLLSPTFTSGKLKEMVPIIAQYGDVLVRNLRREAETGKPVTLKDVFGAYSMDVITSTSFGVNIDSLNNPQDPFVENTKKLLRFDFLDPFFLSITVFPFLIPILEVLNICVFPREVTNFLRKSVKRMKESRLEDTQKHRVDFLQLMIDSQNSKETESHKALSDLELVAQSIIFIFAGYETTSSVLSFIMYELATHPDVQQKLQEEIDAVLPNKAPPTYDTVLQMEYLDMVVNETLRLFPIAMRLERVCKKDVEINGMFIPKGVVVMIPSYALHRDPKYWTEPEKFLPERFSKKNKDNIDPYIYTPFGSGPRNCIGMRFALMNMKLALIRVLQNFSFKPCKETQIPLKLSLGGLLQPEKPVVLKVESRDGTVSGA

`NC(N)=NCCCCN=C(N)N`: the Potency result in test [1] was “inactive”. In the test with Papain (Carica papaya), the molecule was called inactive.
Turning to `CC(C)N(CCC(=O)c1ccc2ccccc2c1)Cc1ccccc1`, the Potency result in test [1] was “inactive”. The Potency in test [2] is 6.61 µM (active) and 8.2 µM (active).
Consider `CC(C)(C)c1cc(C=O)cc(C(C)(C)C)c1O`, for which, in test [3], the Potency entry is “inactive”.
For `Brc1ccc([C@H]2CN3CCSC3=N2)cc1`, the Potency result in test [1] and in test [2] was “inactive” in each case. The result with Papain (Carica papaya) was inactive.
As for `CC(=O)[C@H]1CC[C@H]2[C@@H]3C=CC4=CC(=O)CC[C@@]4(C)[C@@H]3CC[C@]12C`, in test [1], the Potency result was “inactive”. The Potency in test [4] is 15.5 µM (active); in test [2], 13.3 µM (active) and inactive.
`Cn1cnc2c(NCc3ccccc3)nc(NCCO)nc21`: the Potency entry in test [1] is “inactive”. In the test with Papain (Carica papaya), the outcome was inactive.
Turning to `C=CC[N+]1([C@H]2C[C@H]3[C@@H]4CC[C@H]5C[C@H](OC(C)=O)[C@@H](N6CCCCC6)C[C@]5(C)[C@H]4CC[C@]3(C)[C@H]2OC(=O)CC)CCCCC1`, the Potency entry in test [1], in test [5] and in test [2] was “inactive” throughout.
As to `Cc1cc(OCCOCC[N+](C)(C)Cc2ccccc2)ccc1C(C)(C)CC(C)(C)C`, the Potency result in test [1] was “inactive”. Also, the Potency in test [4] was 7.76 µM (active); in test [2], 1.19 µM (active).
As for `CCOC(=O)C(=O)CCCCCCl`, the Potency entry in test [1] and in test [2] was “inactive” each time. In test [5], the Potency is 24.2 µM (active).
`CCCCCN(CCCOC)C(=O)C(CCC(=O)O)NC(=O)c1ccc(Cl)c(Cl)c1` (centres undefined): the Potency entry in test [1], in test [4] and in test [2] was “inactive” throughout. The Potency in test [5] is 19.5 µM (active).
On to `CCCCCCCCCCCCCCCCCCNC(=O)OC1CCN(C(=O)OC[C@H](COC(=O)N(Cc2cccc[n+]2CC)C(=O)c2ccccc2OC)OC)CC1`, for which the Potency result in test [1] is “inactive”. Further, the Potency is 17.4 µM (active) in test [4] and 2.66 µM (active) in test [2].
`CCCCCCCCCCCCCCCC[n+]1ccccc1`: in test [1], the Potency result was “inactive”. In addition, in test [2], the Potency was 0.376 µM (active).
`COc1ccccc1N1CCN(CCN2C(=O)CC3(CCCC3)CC2=O)CC1`: the Potency entry in test [1] and in test [2] was “inactive” in each case. Besides, the molecule was called inactive with Papain (Carica papaya).
As to `Cc1cc(O)c2c(O)c3c(O)cccc3cc2c1`, the Potency result in test [1] and in test [2] was “inactive” throughout. For the same molecule, the Potency in test [5] is 3.09 µM (active).
In the case of `CC(=O)N[C@@H](CO)C(=O)N[C@@H](CC(=O)O)C(=O)N[C@@H](CCCCN)C(=O)N1CCC[C@H]1C(=O)O` (Ac-SDKP-OH), the Potency entry in test [1], in test [5] and in test [2] was “inactive” throughout.
On to `NCC(=O)O`, for which the Potency result in test [3] was “inactive”.
For the molecule `CCOC(=O)C1=C(C)NC(C)=C(C(=O)OCC)C1c1ccccc1/C=C/C(=O)OC(C)(C)C`, in test [1], the Potency entry is “inactive”. Also, the values for the Potency in test [5] and in test [2] were 0.49 µM (active) and 21.1 µM (active), respectively.
For the molecule `CC[C@@]1(O)C(=O)OCc2c1cc1n(c2=O)Cc2c-1nc1ccccc1c2/C=N/OC(C)(C)C`, the Potency result in test [1] and in test [2] was “inactive” in each case.
In the case of `C#CC(C)(CC)OC(=O)c1ccccc1C(=O)O` (centres undefined), the Potency entry in test [3], in test [4], in test [5] and in test [2] was “inactive” in each case.
Consider `CCN(CC)CC(=O)Oc1ccc(NC(C)=O)cc1`, for which the Potency result in test [3], in test [4], in test [5] and in test [2] was “inactive” in each case.
Regarding `COCCc1ccc(OCC2CO2)cc1` (centres undefined), the Potency result in test [3], in test [4], in test [5] and in test [2] was “inactive” throughout.
As to `CCN(CC)CC(=O)Nc1c(C)cccc1C(=O)OC`, the Potency entry in test [3], in test [4], in test [5] and in test [2] was “inactive” each time.
As for `CCCCCCCCCCCCCC[N+](C)(C)C`, the figures for the Potency in test [3], in test [4] and in test [2] were 10 µM (active), 3.09 µM (active) and 0.237 µM (active), respectively. The Potency entry in test [5] is “inactive”.
For the molecule `CC(=O)OCC(=O)[C@@]1(O)[C@H](OC(C)=O)C[C@H]2[C@@H]3CCC4=CC(=O)C=C[C@]4(C)[C@@]3(F)[C@@H](O)C[C@@]21C`, the Potency entry in test [3], in test [4] and in test [5] was “inactive” each time.
With `C[N+]1(C)CCC(OC(=O)C(O)(c2ccccc2)C2CCCC2)C1` (centres undefined), in test [3], the Potency result is “inactive”.
As to `CCC[C@H](N[C@@H](C)C(=O)N1[C@H](C(=O)O)C[C@@H]2CCCC[C@@H]21)C(=O)OCC`, the Potency result in test [3], in test [4] and in test [5] was “inactive” each time.
As for `O=C(O)CCC(=O)OC[C@@H](NC(=O)C(Cl)Cl)[C@H](O)c1ccc([N+](=O)[O-])cc1`, the Potency result in test [3] and in test [4] was “inactive” in each case.
For the molecule `Cc1cc(C(C)(C)C)c(O)c(C(C)(C)C)c1`, the Potency entry in test [3], in test [4] and in test [5] was “inactive” in each case.
Turning to `CC(=O)CC/C=C(\C)CC/C=C(\C)CC/C=C(\C)CCC=C(C)C`, the Potency result in test [3] and in test [4] was “inactive” in each case.
As to `O=C(COCCOCCOCC(=O)Nc1c(I)cc(I)c(C(=O)O)c1I)Nc1c(I)cc(I)c(C(=O)O)c1I`, the Potency result in test [3], in test [4], in test [5] and in test [2] was “inactive” in each case.
`COc1cc(OC)nc(O[C@H](C(=O)O)C(OC)(c2ccccc2)c2ccccc2)n1`: the Potency result in test [3], in test [4] and in test [5] was “inactive” in each case.
`CCCCOC(=O)CCCCCCCCC(=O)OCCCC`: the Potency result in test [3], in test [4] and in test [2] was “inactive” each time. In test [5], the Potency is 19 µM (active).
For `Cn1c(=O)c2c(ncn2CC(=O)O)n(C)c1=O`, the Potency result in test [3], in test [4], in test [5] and in test [2] was “inactive” throughout.
Turning to `CCC(C(=O)NC(=O)NC(C)=O)c1ccccc1` (centres undefined), the Potency entry in test [3], in test [4], in test [5] and in test [2] was “inactive” throughout.
As for `N=C(N)c1ccc(OCCCOc2ccc(C(=N)N)cc2)cc1`, the Potency entry in test [3], in test [4] and in test [6] was “inactive” throughout.
Turning to `COc1c(N2C[C@@H]3CCCN[C@@H]3C2)c(F)cc2c(=O)c(C(=O)O)cn(C3CC3)c12`, the Potency result in test [3], in test [4] and in test [5] was “inactive” in each case.
For `CO/N=C(/C(=O)N[C@@H]1C(=O)N2C(C(=O)OCOC(=O)C(C)(C)C)=C(C)CS[C@H]12)c1csc(N)n1`, the Potency entry in test [3] and in test [4] was “inactive” each time. The Potency in test [5] was 17.4 µM (active).
As for `CN(C)[C@@H]1C(=O)C(C(N)=O)=C(O)[C@@]2(O)C(=O)C3=C(O)c4c(O)cccc4C[C@H]3C[C@@H]12`, the Potency entry in test [3], in test [4], in test [6] and in test [5] was “inactive” each time.
Consider `CCCC(CCC)(C(=O)OCC)C(=O)OCC`, for which the Potency result in test [3], in test [4], in test [5] and in test [2] was “inactive” in each case.
Regarding `Cc1cccc(C)c1NC(=O)c1cc(S(N)(=O)=O)c(Cl)cc1O`, the Potency entry in test [3], in test [4], in test [5] and in test [2] was “inactive” each time.
For the molecule `O=C1CC[C@H](C(=O)N2CCCCC2)N1`, the Potency result in test [3], in test [4], in test [5] and in test [2] was “inactive” throughout.
